Consider 64 compounds from PubChem BioAssay AID686971 (National Center for Advancing Translational Sciences (NCATS), 2013).

The structures appear in SMILES notation. About 7,500 (2.1%) of roughly 360,000 compounds were called active. About 8% were inconclusive and are not listed. The list comes from a sample in which actives are over-represented; it also holds similar structures and randomly drawn compounds. Some compounds were tested as several samples or in several runs, with calls that do not always agree. Values without a mark were called inactive. The call rests on the fitted dose curve; in most records, active means well fitted cell-killing curve with a large enough effect; inconclusive means small, poorly fitted or top-dose-only effect, or effect the other way, or another doubt; inactive means no such curve, though single readings can be large or run the other way.
Potency means the concentration at half of the fitted maximal effect.

This assay is described as follows: qHTS for induction of synthetic lethality in tumor cells producing 2HG: qHTS for the HT-1080-IDH1KD cell line.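 On activity, negative = toxicity: 0% = DMSO wells and -100% = cell-free medium wells.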 Conditions: HT-1080 IDH1 knockdown viability, ATP luminescence, 48 h; series mostly up to 46.1 µM; activity, negative = toxicity: at the top concentration. The method, boiled down:
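After a 2 h attachment period, IDH1KD HT-1080 cells took pin-transferred compound for 48 h at 37 °C; ATP-based luminescence after 10 min room-temperature reagent incubation reported viability.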
For `Cc1nc(C(F)(F)F)ccc1C(=O)N1CCC1(C)C(=O)NS(=O)(=O)c1ccccc1Cl` (centres undefined), the “activity, negative = toxicity” value was 0.87%. With `O=C(Nc1ccc(N2CCOCC2)cc1)c1cccc2c(-c3ccc(F)c(F)c3)coc12`, the “activity, negative = toxicity” value is -2.43%.

For the compound `CCc1nc2c(=O)[nH]cnc2o1`, the “activity, negative = toxicity” value was 6.79%. `Cc1ccc(OCC(=O)OC(C)CN(C)Cc2ccccc2)cc1` (centres undefined): the “activity, negative = toxicity” value is -2.84%. For `Oc1c(Cl)cc(Cl)cc1/C=N/c1ncn[nH]1`, the “activity, negative = toxicity” value was 11.8%. For `COc1ccc(CNC2CCCCC2)cc1`, the “activity, negative = toxicity” value is -1.73%.

For `CN(C)C(=O)COC(=O)c1cccc(S(=O)(=O)N2CC3(C)CC2CC(C)(C)C3)c1` (centres undefined), the “activity, negative = toxicity” value is -3.59%. With `N#Cc1cccc(NC(=O)COC(=O)c2ccccc2C(=O)c2ccc(Cl)c([N+](=O)[O-])c2)c1`, the Potency is 5.17 µM (active).

As for `CS(=O)(=O)Nc1cccc(C2=NN(C(=O)c3cccc(F)c3)C(c3cccs3)C2)c1` (centres undefined), the “activity, negative = toxicity” value was -23.8%. Take `CC(C)(C)c1cc(C(=O)NN)n(Cc2ccc(Cl)cc2Cl)n1`: the Potency is 14.6 µM (active).

As for `CC1(C(=O)Nc2ccccc2Br)CCN1C(=O)CC1CC1` (centres undefined), the “activity, negative = toxicity” value was 3.95%. For the compound `COC(=O)C[C@@H]1C=C[C@@H](NC(=O)c2cccnc2)[C@@H](CO)O1`, the “activity, negative = toxicity” value was 8.29%. Still for that read-out and setting: under `Cc1cn([C@H]2C[C@H](O)[C@@H](CNC(=O)[C@H](N)Cc3cccnc3)O2)c(=O)[nH]c1=O` stands 3.58%; under `CC(C)CCC(=O)Nc1cc(S(=O)(=O)N2CCOCC2)ccc1N1CCCC1`, 0.313%; under `C/C(=N\NC(=O)c1cc(-c2ccc(O)cc2)nc2ccccc12)c1cccnc1`, -5.02%. Turning to `COc1ccc(CN2C(=O)C(CC(=O)NCCCCc3ccccc3)CC(C(=O)N3CCOCC3)=C2C)cc1` (centres undefined), the “activity, negative = toxicity” value is 8.09%. As for `COc1ccc([C@H]2N[C@]3(CCCN(Cc4ccco4)C3=O)[C@H]3C(=O)N(C)C(=O)[C@@H]23)cc1`, the “activity, negative = toxicity” value was -1.26%.

On to `O=C(CN1C(=O)NC2(CCc3ccccc32)C1=O)NC1CCCCC1` (centres undefined), for which the “activity, negative = toxicity” value was 0.155%. Consider `CC1(C)N=C(N)NC(Nc2ccc(Cl)cc2)=N1`, for which the “activity, negative = toxicity” value is 1.16%.

As for `CC(C)c1nccn1S(=O)(=O)c1cc([N+](=O)[O-])ccc1Cl`, the “activity, negative = toxicity” value was 2.08%. With `COc1cc(/C=C/C(=O)Nc2ccc(OC)c(S(=O)(=O)N3CCOCC3)c2)ccc1OCC#N`, the “activity, negative = toxicity” value was -27.5%. Take `COc1ccc(CN2C(=O)C(CC(=O)NCc3cccc4ccccc34)CC(C(=O)N3CCOCC3)=C2C)cc1` (centres undefined): the “activity, negative = toxicity” value was -0.0224%. Consider `COc1ccccc1CNc1nc(Nc2ccccc2Cl)c2sccc2n1`, for which the “activity, negative = toxicity” value is -14.8%. Consider `CCOc1ccc(NS(=O)(=O)c2ccc(C(=O)NCC3CCCO3)cc2)cc1` (centres undefined), for which the “activity, negative = toxicity” value is 3.49%. Take `CCN(CC)C(=O)N(CC)Cc1ccccc1`: the “activity, negative = toxicity” value is 2.96%.

For the compound `Cc1ccc(OCC(=O)NCCCNC(=O)c2cccnc2)cc1C`, the Potency is 18.4 µM (active). For the compound `CC(=N\NC(=O)c1cc(Br)ccc1O)/C(=N/O)C(=O)Nc1ccccc1`, the Potency was 16.4 µM (active). With `CSc1nc(N(C)NC(=O)c2cccc(C)c2)c2ccccc2n1`, the Potency is 0.0461 µM (active).

As to `Oc1cc2c(cc1O)CN(C(=S)NCCc1ccc(Cl)cc1)CCC2`, the Potency is 39.8 µM (active).

For the compound `Cc1cc(C)nc(S/C=C/C(=O)c2ccccc2)n1`, the Potency is 3.66 µM (active). `c1ccc(Cn2nnc3c(N4CCCCC4)ncnc32)cc1`: the “activity, negative = toxicity” value is -5.29%. With `CCCCn1nnnc1C(c1cc2ccccc2o1)N(C)Cc1ccc(Cl)c(Cl)c1` (centres undefined), the “activity, negative = toxicity” value was -11.5%. For `Cc1ccccc1S(=O)(=O)NC(=O)C1(C)CCN1C(=O)C1(c2ccccc2)CCCC1` (centres undefined), the “activity, negative = toxicity” value is 0.534%. In the case of `CC(=O)Nc1ccc(Nc2c3ccccc3nc3ccccc23)cc1`, the Potency is 14.6 µM (active). In the case of `Nc1nc2ncccn2c1-c1ccccc1`, the “activity, negative = toxicity” value is 23.7%. Regarding `c1ccc(-c2nnc(N3CCOCC3)c3ccccc23)cc1`, the “activity, negative = toxicity” value was 2.08%. On to `COc1ccc(C(=NN)c2ccc(OC)cc2)cc1`, for which the “activity, negative = toxicity” value is 18.4%. With `CCOc1cc(/C=C(\C#N)c2nc(-c3cccs3)c(NC(C)=O)s2)ccc1O`, the Potency is 2.91 µM (active). As for `COc1ccc(/C=N/Nc2ncnc3sc4c(c23)CCCC4)cc1O`, the Potency is 20.6 µM (active). Take `CCOC(=O)c1cc2cc(OC)ccc2n1C1CCN(C)CC1`: the “activity, negative = toxicity” value is -23.1%. For the compound `CCOc1ccc(NC(=O)c2cc(C)nc3ccccc23)cc1`, the “activity, negative = toxicity” value was 15.6%. As for `COc1ccc(S(=O)(=O)N[C@@H]2C=C[C@@H](CC(=O)N3CCc4ccccc4C3)O[C@@H]2CO)cc1`, the “activity, negative = toxicity” value was 18.3%. Same read-out and setting: under `CCc1nc2ccc(C(=O)N3CCN(S(=O)(=O)CC)CC3)cn2c1N(C=O)CCC(C)C` stands 1.95%. For `COc1ccc(C(CCN(Cc2ccc(OC)c(OC)c2)C(=O)CCl)c2ccccc2)cc1` (centres undefined), the Potency is 16.4 µM (active). Take `Cc1cccc(NC(=O)C(C)SCc2ccccc2)c1` (centres undefined): the “activity, negative = toxicity” value was -0.037%.

For `O[C@H]1CN(Cc2cccs2)[C@@H](c2ccc(Cl)cc2)C[C@@H]1n1cc(C2CC2)nn1`, the “activity, negative = toxicity” value was 4.5%. With `Cc1ccc(S(=O)(=O)N2C[C@@H](C)[C@]3(C2)[C@H](O)[C@H](OC(=O)NCc2ccccc2)C[C@H]2C(=O)N(c4ccccc4)C(=O)[C@H]23)cc1`, the “activity, negative = toxicity” value was -0.522%. On to `CSc1nc2ccc(NC(=O)c3c(F)cccc3F)cc2s1`, for which the “activity, negative = toxicity” value is -17.3%. With `C[C@H](NC(=O)CC[C@H]1O[C@@H](n2ccc(=O)[nH]c2=O)[C@H](O)[C@@H]1O)c1cccc2ccccc12`, the “activity, negative = toxicity” value was 19.5%. As for `CCc1ccc(NC(=O)Cn2nnc(C(=O)NCc3ccc(OC)cc3)c2N)cc1`, the “activity, negative = toxicity” value is -1.58%. `C[C@H]1Cn2cnc(C(=O)N[C@H](C)c3ccccc3)c2C(=O)N1`: the “activity, negative = toxicity” value was 1.93%. Same read-out and setting: under `CCOC(=O)[C@]12CCC=C1N(Cc1ccccc1)C(=O)[C@H](CC(=O)N1CCCC1)C2` stands 2.61%; under `COc1ccc(NC(=O)CNC(=O)Cc2ccccc2)cc1OC`, -11.2%. For `Cc1ccccc1C(=O)N1CCN(c2ccc(NC(=O)c3cccs3)cc2)CC1`, the “activity, negative = toxicity” value was -0.779%.

Regarding `C=CCOc1ccccc1CNn1c(C)n[nH]c1=S`, the “activity, negative = toxicity” value is 0.246%. On to `COc1ccc(/C(N)=N/OC(=O)Cc2ccccc2)cc1`, for which the “activity, negative = toxicity” value was 12.4%. Turning to `Cc1ccc(C(O)c2ncc(-c3ccccc3F)[nH]2)cc1F` (centres undefined), the “activity, negative = toxicity” value was -8.27%.

Take `Clc1cccc(N=C2NN=C(c3ccc4c(c3)OCCO4)CS2)c1`: the Potency is 7.94 µM (active).

On to `COc1cccc(NC(=O)Nc2ccc(F)cc2)c1`, for which the “activity, negative = toxicity” value was -0.348%. For the compound `CCC(=O)NCc1cc(-c2nn(C)c(=O)c3ccccc23)ccc1OC`, the “activity, negative = toxicity” value is -4.19%.

Turning to `CCN(CC)c1ccc(NC(=O)c2ccc(Cl)nc2)cc1`, the Potency was 7.31 µM (active).

As for `O=S(=O)([N-]c1nc2ccccc2nc1-[n+]1ccc(Cc2ccccc2)cc1)c1ccc(Br)s1`, the Potency is 20.6 µM (active). In the case of `COc1ccccc1-n1c(SCC(=O)Nc2ccc(Cl)cc2)nc(O)c(Cc2ccccc2)c1=O`, the “activity, negative = toxicity” value was -24.8%. For `COc1cccc(-c2cnc3c(NC(C)=O)cc(-c4cc(F)ccc4OC)cn23)c1`, the Potency is 9.2 µM (active).
